Assay results as given in PubChem BioAssay (NCI).
About 83,000 compounds went through this panel and 20% of them were active in at least one assay; those are over-represented in the sample as a whole.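 A percent growth of 40 corresponds to 60% growth inhibition; 0 means no net growth; -100 means all cells died. Active threshold: below 10.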 Values without a mark were called inactive. Activity calls are given as the source filed them.

Legend:
Assay in all cases: NCI-60 one-dose screen, 48 h (100 = growth as untreated, 0 = no growth, -100 = all killed)
NCI-H23 lung = conditions: 10 µM unless noted
NCI-H226 lung = conditions: 10 µM unless noted
NCI-H322M lung = conditions: 10 µM unless noted
NCI-H460 lung = conditions: 10 µM unless noted
HOP-92 NSCLC = conditions: 10 µM
NCI-H522 lung = conditions: 10 µM
A549/ATCC NSCLC = conditions: 10 µM unless noted
786-0 renal = conditions: 10 µM unless noted
COLO 205 colon = conditions: 10 µM unless noted

| SMILES | growth (NCI-H23 lung) | growth (NCI-H226 lung) | growth (NCI-H322M lung) | growth (NCI-H460 lung) | growth (HOP-92 NSCLC) | growth (NCI-H522 lung) | growth (A549/ATCC NSCLC) | growth (786-0 renal) | growth (COLO 205 colon) |
| --- | --- | --- | --- | --- | --- | --- | --- | --- | --- |
| CCOC(=O)c1cc(-c2ccc(OC)cc2)[nH]c1NNC(=O)CCOC | 114% | 105% | 118% | 119% | 73.1% | 98% | 99.9% | 84.3% | – |
| Cc1c(Cc2ccccc2)c(=O)oc2c(C)c(OCc3n[nH]c(=S)o3)ccc12 | 57.7% | 84.8% | 63.8% | 3.31% (active) | 57.8% | 61% | 26.9% | 68.9% | – |
| COC(=O)c1ccc2[nH]c(O)c(C(=Nc3ccc(N(C)C(=O)CN4CCN(C)CC4)cc3)c3ccc(N)cc3)c2c1 | 70% | 56.5% | 77.4% | 105% | 78.3% | 75.5% | 111% | 63.9% | 41.4% |
| N=C(N)N=Nc1ccc(NN=C(N)N)cc1 | 104% | 81.5% | 126% | 85.8% | 96% | 88.1% | 8.54% (active) | 98.9% | 64.1% |
| O=C(CCCC(=O)Nc1ccc(Cn2nnc3cc(Cl)c(Cl)cc32)cc1)Nc1ccc(CN2N=NC3C=C(Cl)C(Cl)=CC32)cc1 (stereo not drawn) | 62.2% | 72.7% | 74% | 84.1% | 64.7% | 62.4% | 74.5% | 85.3% | – |
| O=C1c2ccccc2CCc2ccccc21 | 100% | 100% | 92.7% | 108% | 78.7% | 86.4% | 98.5% | 109% | – |
| Nc1nc2c(c3cnccc13)C(c1ccc(Cl)c(Cl)c1)Cc1cnccc1-2 (stereo not drawn) | -37.6% (active) | -26% (active) | -26.6% (active) | -29.6% (active) | -45% (active) | -16.4% (active) | -24.7% (active) | -65.8% (active) | – |
| COc1ccc(OC)c(Cn2cc3c(c2)-c2oncc2CC3)c1 | 28.8% | 70.2% | 26% | 14.1% | 59.8% | 50.3% | 43.3% | 46% | 35.8% |
| Nc1nc2c(c3ncncc13)C(c1cccc(C(F)(F)F)c1)Cc1ncncc1-2 (stereo not drawn) | 18.4% | 55.6% | 39% | 10% | 46% | 32.9% | 39.8% | 28.5% | – |
| COc1cc(OC)c(NC(=O)n2ncc3cc(Nc4ncnc5ccccc45)ccc32)cc1Cl | 97.5% | 104% | 14.1% | 108% | 87.3% | 72.1% | 80.3% | 73.1% | – |
| CCCCCSc1ccc2nc(NC(=O)OCC)sc2c1 | 18.5% | 21.7% | 41.3% | 10.5% | 31.7% | 20.8% | 34.6% | 33.6% | – |
| CCOC(=O)C1=C(C(F)(F)F)NC(=O)NC1CN1C(=O)c2ccccc2C1=O (stereo not drawn) | 99.3% | 111% | 107% | 112% | 60.8% | 115% | 115% | 104% | 116% |
| COc1ccc(C2=NN(C(=O)c3cc(-c4ccc(C)cc4)nc4ccccc34)C(c3cc(-c4ccccc4)nn3-c3ccccc3)C2)cc1 (stereo not drawn) | 90.4% | 83.4% | 84.6% | 74.5% | 86.6% | 82.9% | 89.1% | 95.6% | – |
| CC(=O)c1cc(Nc2cc(C)nc(N)n2)cc(C(C)=O)c1 | 83.2% | 101% | 107% | 104% | 71.9% | 99.8% | 116% | 95.3% | – |
| COc1cc(OC)cc(-c2ccc(-c3ccc(C(=N)N)cc3)s2)c1 | -77.5% (active) | -67.5% (active) | -89.3% (active) | -88.5% (active) | -80.6% (active) | -58.2% (active) | -41.5% (active) | -60.2% (active) | – |
| COc1cc2ncnc(-n3ncc4cc(NC(=O)Nc5ccc(Cl)c(Cl)c5)ccc43)c2cc1OC | -54% (active) | -63.4% (active) | -46.1% (active) | -53.9% (active) | -57.2% (active) | 1.38% (active) | 0.341% (active) | -43.4% (active) | – |
| CC1(C)Oc2cc3oc(=O)ccc3cc2C[C@@H]1OCCOS(=O)(=O)c1ccc(C#N)cc1 | 91.8% | 87.8% | 105% | 93% | 91.4% | 77.8% | 92.5% | 100% | – |
| C/C(CCC(=O)O)=N/Nc1ccc([N+](=O)[O-])cc1 | 87.8% | 93.3% | 93.5% | 38% | 74.9% | 61.2% | 54% | 45.7% | – |
| NC(=O)c1c(Nc2ccccc2)nn2cc(-c3nc4ccccc4s3)c(N)nc12 | 95.2% | 85.5% | 103% | 98.6% | 93.2% | 91.4% | 105% | 109% | 106% |
| c1cc(C2CCCCC2)ccc1OCCCCCCN1CCNCC1 | 42.3% | 81.9% | 82% | -7.36% (active) | 6.55% (active) | 77.7% | 36.5% | 58.3% | -52.2% (active) |
| O=C(/C=C1\C(=O)N(Cc2ccc([N+](=O)[O-])cc2)c2ccccc21)c1ccc(OCCN2CCCC2)cc1 | 69.2% | 78.5% | 66.2% | 91.4% | 46.2% | 38.5% | 93.4% | 69.7% | 81% |
| COc1ccc(OC)c(Cn2cc3c(c2-c2ccccc2)CCc2cnoc2-3)c1 | 60.8% | 78.8% | 57.5% | 22.7% | 59.8% | 56.4% | 50.8% | 66.6% | 35.9% |
| COc1ccc(Cn2cc3c(c2-c2ccccc2)CCc2cnoc2-3)cc1N | 20.5% | 13% | 35% | -4.24% (active) | 64.1% | 33.8% | 29.4% | 38.8% | -24.7% (active) |
| CC1C(=O)CCCC1=O | 113% | 121% | 99.4% | 120% | 106% | 90.9% | 102% | 103% | 114% |
| CCC(C)C1NC(=O)C(CC(C)C)NC(=O)C(C)NC(=O)C(C(C)C)NC(=O)C(CCCCN)NC(=O)C(CC(C)C)NC(=O)C(C(C)C)NC(=O)[C@H](C)NC(=O)C(C(C)CC)NC(=O)C(CCCN=C(N)N)NC(=O)C(CCCCN)NC(=O)C(CCCN=C(N)N)NC(=O)C(CCCCN)NC(=O)C([C@H](C)CC)NC(=O)C(CCCCN)NC1=O (stereo partly drawn) | 8.22% (active) | 44.9% | 64.9% | 4.91% (active) | -21.8% (active) | -5.53% (active) | 22.3% | 10.5% | -73% (active) |
| COc1cc(NC(C)CCCN)c2nc(C)ccc2c1OC (stereo not drawn) | 90.9% | 102% | 96.9% | 109% | 55.5% | 101% | 147% | 98.3% | 60.5% |
| CCOC(=O)NNc1[nH]c(-c2ccc(OC)cc2)cc1C#N | 88.9% | 101% | 79.4% | 99.1% | 76.4% | 76% | 100% | 94.8% | 14.5% |
| CC1(C)CC(=O)C2=C(C1)Oc1nc(N)c(C#N)c(N)c1C2c1ccc(F)cc1 (stereo not drawn) | 133% | 106% | 123% | 117% | 76.4% | 146% | 110% | 94.2% | 127% |
